The target in assay [1] is Oxysterols receptor LXR-beta (Homo sapiens) (UniProt P55055). Briefly: ATG_LXRb_TRANS: Attagene TRANS-FACTORIAL HepG2 Assay for human Liver X Receptor beta (LXRb) (AID 2282981; active = hit-call score of the fitted dose curve at least 0.9, where 1 is the maximum). Conditions: HepG2 Attagene TRANS GAL4-LXRb reporter, mRNA. The method, boiled down:
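In this TRANS format, exogenous chimeric NR-Gal4 protein activity, not endogenous factors, drives reporter expression in transfected human HepG2 cells. Exposure lasted 24 h; reporter mRNA was read by fluorescent capillary electrophoresis.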

The target in assay [2] is Hepatocyte nuclear factor 4-alpha (Homo sapiens) (UniProt P41235). The assay is described as follows: ATG_HNF4a_TRANS: Attagene TRANS-FACTORIAL HepG2 Assay for human Hepatocyte Nuclear Factor 4 alpha (HNF4a) (AID 2282982; active = hit-call score of the fitted dose curve at least 0.9, where 1 is the maximum). Conditions: HepG2 HNF4a transactivation reporter, mRNA readout. An outline of the steps: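 Cells used were human HepG2, transiently carrying GAL4-UAS reporter units read out against exogenous NR-GAL4 chimeras. Reporter transcript levels after 24 h dosing were quantified by fluorescent RT-PCR and capillary electrophoresis.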
Hepatocyte nuclear factor 4-alpha (Homo sapiens), sequence (P41235 whole entry, looked up, the tested form may be a part): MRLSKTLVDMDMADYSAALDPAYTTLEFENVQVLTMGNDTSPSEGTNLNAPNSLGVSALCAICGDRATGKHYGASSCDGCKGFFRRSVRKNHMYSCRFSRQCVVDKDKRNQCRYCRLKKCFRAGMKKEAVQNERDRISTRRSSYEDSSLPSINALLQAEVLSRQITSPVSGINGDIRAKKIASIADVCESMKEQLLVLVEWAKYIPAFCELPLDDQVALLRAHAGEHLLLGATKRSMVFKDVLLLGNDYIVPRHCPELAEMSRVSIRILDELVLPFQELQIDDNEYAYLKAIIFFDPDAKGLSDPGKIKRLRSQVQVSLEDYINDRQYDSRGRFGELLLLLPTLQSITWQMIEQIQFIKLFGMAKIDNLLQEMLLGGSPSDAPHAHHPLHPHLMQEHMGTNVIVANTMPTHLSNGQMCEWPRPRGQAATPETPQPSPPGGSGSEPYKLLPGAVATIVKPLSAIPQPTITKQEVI

Assay [3] in a line: ATG_M_06_TRANS: Attagene TRANS-FACTORIAL HepG2 Assay for M06 Transcription Factor (Internal Marker) (AID 2282983; active = hit-call score of the fitted dose curve at least 0.9, where 1 is the maximum). Conditions: HepG2 Attagene TRANS M06 internal marker reporter. The method, boiled down:
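HepG2 cells transiently transfected with multiplexed GAL4-UAS reporter transcription units; after 24 h compound exposure, reporter mRNA measured by RT-PCR, FAM-labelled primer extension, HpaI digestion and capillary electrophoresis. Gain-of-signal fitted versus DMSO baseline; background control readout.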

Assay [4] can be described thus: ATG_M_32_TRANS: Attagene TRANS-FACTORIAL HepG2 Assay for M32 Transcription Factor (Internal Marker) (AID 2282984; active = hit-call score of the fitted dose curve at least 0.9, where 1 is the maximum). Conditions: HepG2 Attagene TRANS M32 internal marker reporter. An outline of the steps:
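Human hepatoma HepG2, transient MRTU transfection, 24 h treatment. RNA → RT-PCR → fluorescent primer extension → HpaI digest (2 h, 37 C) → CE. Positive-direction fit vs DMSO.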

Assay [5] concerns the target Nuclear receptor subfamily 4 group A member 2 (Homo sapiens) (UniProt P43354). The assay is described as follows: ATG_NURR1_TRANS: Attagene TRANS-FACTORIAL HepG2 Assay for human Nuclear Receptor Related Protein 1 (NURR1) (AID 2282985; active = hit-call score of the fitted dose curve at least 0.9, where 1 is the maximum). Conditions: HepG2 Attagene TRANS reporter, mRNA readout. An outline of the steps:
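After 24 h chemical dosing, total RNA from transiently transfected HepG2 cells was reverse-transcribed and reporter cDNA PCR-amplified, FAM-labelled and analysed by capillary electrophoresis. Activity fitted in positive direction, DMSO as negative control.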

The target of assay [6] is Transcriptional activator Myb (Homo sapiens) (UniProt P10242). The assay is described as follows: ATG_Myb_CIS: Attagene CIS-FACTORIAL HepG2 Assay for human Myeloblastosis (Myb) Proto-Oncogene Transcription Factor (AID 2282986). Conditions: HepG2 Attagene CIS-FACTORIAL Myb reporter transcription; actives raise or lower the signal. The method, boiled down: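 Transiently transfected HepG2 cells carrying a multiplexed cis-promoter reporter set report endogenous Myb activity after 24 h compound exposure. Reporter mRNA is read by RT-PCR with capillary electrophoresis of fluorescent products, fitted bidirectionally against DMSO.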
Transcriptional activator Myb (Homo sapiens), sequence (P10242 whole entry, looked up): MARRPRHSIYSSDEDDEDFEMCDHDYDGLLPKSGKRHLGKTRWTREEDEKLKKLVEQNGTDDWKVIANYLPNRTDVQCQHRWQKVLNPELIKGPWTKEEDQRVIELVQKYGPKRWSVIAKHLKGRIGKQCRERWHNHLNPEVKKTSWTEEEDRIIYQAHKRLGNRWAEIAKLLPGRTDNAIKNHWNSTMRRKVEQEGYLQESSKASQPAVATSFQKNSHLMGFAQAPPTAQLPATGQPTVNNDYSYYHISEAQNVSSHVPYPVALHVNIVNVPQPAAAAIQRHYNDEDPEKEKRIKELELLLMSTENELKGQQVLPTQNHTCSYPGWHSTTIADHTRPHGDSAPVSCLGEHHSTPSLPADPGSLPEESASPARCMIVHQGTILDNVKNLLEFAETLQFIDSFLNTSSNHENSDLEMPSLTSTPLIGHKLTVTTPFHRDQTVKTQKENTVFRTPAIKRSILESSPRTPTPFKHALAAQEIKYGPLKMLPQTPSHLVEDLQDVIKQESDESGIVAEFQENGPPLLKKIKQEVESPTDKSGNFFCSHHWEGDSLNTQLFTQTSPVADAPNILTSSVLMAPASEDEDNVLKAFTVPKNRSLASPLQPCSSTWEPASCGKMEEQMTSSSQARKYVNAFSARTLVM

Assay [7] addresses Nuclear respiratory factor 1 (Homo sapiens) (UniProt Q16656). The assay is described as follows: ATG_NRF1_CIS: Attagene CIS-FACTORIAL HepG2 Assay for human Nuclear Respiratory Factor 1 (NRF1) Orphan Gene (AID 2282987). Conditions: HepG2 NRF1 cis-element reporter, Attagene multiplex; actives raise or lower the signal. The method, boiled down: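 HepG2 cells transiently transfected with multiple cis-regulated reporter units, exposed 24 h. Reporter mRNAs measured by RT-PCR, fluorescent labelling, HpaI digestion and capillary electrophoresis; bidirectional fitting against DMSO.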

The nature of assay [8]: ATG_NFI_CIS: Attagene CIS-FACTORIAL HepG2 Assay for human Nuclear Factor I (NFI) (AID 2282989). Conditions: HepG2 cis-regulatory reporter, NFI response element transcription; actives raise or lower the signal. The method, boiled down:
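Read-out: reporter mRNA via RT-PCR plus capillary electrophoresis with fluorescence detection. Transiently transfected HepG2 (endogenous TF activity on cis promoters), 24 h compound exposure; gain or loss of signal fitted against DMSO.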

The target of assay [9] is Myc proto-oncogene protein (Homo sapiens) (UniProt P01106). The assay is described as follows: ATG_Myc_CIS: Attagene CIS-FACTORIAL HepG2 Assay for human Myelocytomatosis (Myc) Proto-Oncogene Transcription Factor (AID 2282990). Conditions: HepG2, Attagene cis-reporter transcription factor activity; actives raise or lower the signal. The method, boiled down:
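Multiplexed cis-reporter transcription in HepG2 cells after 24 h chemical treatment. Reporter mRNA measured by RT-PCR and capillary electrophoresis fluorescence; activity fitted bidirectionally against DMSO control.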

Assay [10] can be described thus: ATG_NF_kB_CIS: Attagene CIS-FACTORIAL HepG2 Assay for human Nuclear Factor Kappa B (NF-kB) (AID 2282991). Conditions: HepG2 Attagene cis-factorial NF-kB reporter mRNA; actives raise or lower the signal. An outline of the steps:
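HepG2 cells transfected with cis-promoter-driven reporter units, so endogenous transcription factor activity is measured. Reporter mRNA quantified 24 h after dosing by RT-PCR and capillary electrophoresis, with bidirectional fitting against DMSO.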

Assay [11] in a line: ATG_NRF2_ARE_CIS: Attagene CIS-FACTORIAL HepG2 Assay for human Nuclear Factor Erythroid 2 Related Factor 2 (NFR2) response to Antioxidant Response Elements (ARE) (AID 2282992). Conditions: HepG2 Attagene ARE/NRF2 reporter, transcription factor activity; actives raise or lower the signal. The method, boiled down:
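Transient MRTU transfection of HepG2; 24 h compound exposure; TriZol RNA, RT with oligo(dT), PCR, 6-FAM primer extension, HpaI cut, CE. Bidirectional fit vs DMSO.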

Assay [12] is described as follows: ATG_Oct_MLP_CIS: Attagene CIS-FACTORIAL HepG2 Assay for human Octamer-Binding Transcription Factor (Oct) (AID 2282993). Conditions: HepG2 Attagene cis-factorial Oct reporter, mRNA; actives raise or lower the signal. An outline of the steps: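 Read-out: reporter mRNA via RT-PCR plus capillary electrophoresis of 6-FAM-labelled fragments. Transiently transfected HepG2, 24 h exposure, endogenous TF activity on cis elements. Gain or loss of signal fitted relative to DMSO.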

Assay [13] addresses Cellular tumor antigen p53 (Homo sapiens) (UniProt P04637). Briefly: ATG_p53_CIS: Attagene CIS-FACTORIAL HepG2 Assay for human p53 Transcription Factor (AID 2282994). Conditions: HepG2 p53 cis-element reporter, Attagene mRNA; actives raise or lower the signal. An outline of the steps:
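HepG2, transient MRTU transfection (cis promoter elements, endogenous TFs); 24 h dosing; RNA isolation, RT-PCR, 6-FAM primer extension, HpaI digest, CE fluorescence; bidirectional fit vs DMSO.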

Assay [14] can be described thus: BSK_3C_TissueFactor: BioMAP Diversity Plus: 3C Assay for Tissue Factor Biomarker Activity (AID 2282997). Conditions: BioMAP 3C HUVEC, tissue factor biomarker readout; actives raise or lower the signal. The method, boiled down: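 Primary human umbilical vein endothelial cells in the 3C system were exposed to test chemical for 24 h, then Tissue Factor measured by ELISA. Activity was fitted bidirectionally against DMSO as negative control and baseline.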

Assay [15] can be described thus: BSK_3C_uPAR: BioMAP Diversity Plus: 3C Assay for Urokinase-type plasminogen activator receptor (uPAR) Biomarker Activity (AID 2282998). Conditions: BioMAP 3C HUVEC, uPAR biomarker ELISA; actives raise or lower the signal. An outline of the steps:
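HUVEC primary cells; 24 h post-dose; uPAR by ELISA; gain or loss of signal fitted bidirectionally vs DMSO baseline.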
(In an ELISA, binding on a coated surface is turned into a signal by an enzyme label.)

Assay [16] can be described thus: BSK_3C_VCAM1: BioMAP Diversity Plus: 3C Assay for Vascular cell adhesion molecule 1 (VCAM1) Biomarker Activity (AID 2282999). Conditions: BioMAP 3C HUVEC, VCAM1 ELISA, cytokine-stimulated; actives raise or lower the signal. An outline of the steps:
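Human umbilical vein endothelial cells were dosed with compound for 24 h, after which cell-surface VCAM-1 was quantified by ELISA. Bidirectional curve fitting used DMSO as negative control and activity baseline.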

Assay [17] is described as follows: BSK_4H_Eotaxin3: BioMAP Diversity Plus: 4H Assay for Eotaxin 3 Biomarker Activity (AID 2283000).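 As to outcome: CCL26 protein level quantified by ELISA in parallel with SRB cytotoxicity check.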 Conditions: primary human endothelial cells (HUVEC); actives raise or lower the signal. An outline of the steps:
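HUVEC, 24 h post-dose, ELISA for Eotaxin-3/CCL26. Gain or loss of signal fitted bidirectionally vs DMSO baseline.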

Assay [18] addresses human Peroxisome Proliferator-activated Receptor alpha (PPARa), PPARA (gene 5465) (UniProt Q07869). Briefly: ATG_PPARa_TRANS: Attagene TRANS-FACTORIAL HepG2 Assay for human Peroxisome Proliferator-activated Receptor alpha (PPARa) (AID 2283001; active = hit-call score of the fitted dose curve at least 0.9, where 1 is the maximum;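 as to AC50: potency for gain of reporter signal over DMSO so agonist or activator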). An outline of the steps: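 Gain-of-signal endpoint: reporter mRNA induction relative to DMSO, detected by fluorescent RT-PCR and capillary electrophoresis. HepG2 cells transiently carried GAL4-UAS-driven reporter units plus NR-Gal4 fusion; exposure lasted 24 h.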

Assay [19] deals with human Peroxisome Proliferator-activated Receptor delta (PPARd), PPARD (gene 5467) (UniProt Q03181). Briefly: ATG_PPARd_TRANS: Attagene TRANS-FACTORIAL HepG2 Assay for human Peroxisome Proliferator-activated Receptor delta (PPARd) (AID 2283002; active = hit-call score of the fitted dose curve at least 0.9, where 1 is the maximum). An outline of the steps: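 Multiplexed trans-activation format: HepG2 liver cells expressing exogenous NR-Gal4 chimeras and GAL4-UAS reporters were exposed for 24 h. Reporter mRNA was detected by RT-PCR with capillary electrophoresis fluorescence; activity fitted as gain of signal relative to DMSO.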
human Peroxisome Proliferator-activated Receptor delta (PPARd), PPARD (gene 5467), sequence (Q03181 whole entry, looked up, the tested form may be a part): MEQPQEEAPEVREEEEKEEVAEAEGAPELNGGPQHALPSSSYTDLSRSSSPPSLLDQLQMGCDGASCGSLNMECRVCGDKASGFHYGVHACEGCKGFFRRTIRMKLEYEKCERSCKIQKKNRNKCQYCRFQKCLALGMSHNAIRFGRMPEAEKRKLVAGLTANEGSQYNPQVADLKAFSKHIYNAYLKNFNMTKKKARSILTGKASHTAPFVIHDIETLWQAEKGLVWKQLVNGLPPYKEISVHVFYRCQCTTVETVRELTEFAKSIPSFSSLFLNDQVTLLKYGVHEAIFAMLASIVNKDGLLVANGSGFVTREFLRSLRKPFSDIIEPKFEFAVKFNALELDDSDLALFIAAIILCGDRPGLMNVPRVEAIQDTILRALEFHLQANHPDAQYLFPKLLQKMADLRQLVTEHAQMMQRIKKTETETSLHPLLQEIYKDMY

Where “and” joins values, the source holds several entries; their conditions need not be identical. Equal values may be shown once. Results filed as inconclusive are left out. Calls of active or inactive are those of the source. The calls were made as follows, unless noted: active = hit-call score of the fitted dose curve at least 0.9, where 1 is the maximum; inactive = score below 0.9.

human Peroxisome Proliferator-activated Receptor alpha (PPARa), PPARA (gene 5465), sequence (Q07869 whole entry, looked up, the tested form may be a part): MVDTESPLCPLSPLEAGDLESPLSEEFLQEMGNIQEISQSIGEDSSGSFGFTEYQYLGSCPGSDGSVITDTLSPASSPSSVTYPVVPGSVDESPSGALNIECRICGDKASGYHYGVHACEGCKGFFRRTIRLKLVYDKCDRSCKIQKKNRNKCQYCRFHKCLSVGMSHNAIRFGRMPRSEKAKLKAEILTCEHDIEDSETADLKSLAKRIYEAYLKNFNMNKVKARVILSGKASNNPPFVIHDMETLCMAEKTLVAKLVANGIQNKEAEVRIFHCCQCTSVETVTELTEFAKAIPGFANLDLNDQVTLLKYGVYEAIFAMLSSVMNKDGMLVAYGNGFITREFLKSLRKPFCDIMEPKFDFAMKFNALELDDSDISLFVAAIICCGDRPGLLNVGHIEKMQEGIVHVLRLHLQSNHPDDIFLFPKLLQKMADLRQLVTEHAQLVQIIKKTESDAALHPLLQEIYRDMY
Cellular tumor antigen p53 (Homo sapiens), sequence (P04637 whole entry, looked up): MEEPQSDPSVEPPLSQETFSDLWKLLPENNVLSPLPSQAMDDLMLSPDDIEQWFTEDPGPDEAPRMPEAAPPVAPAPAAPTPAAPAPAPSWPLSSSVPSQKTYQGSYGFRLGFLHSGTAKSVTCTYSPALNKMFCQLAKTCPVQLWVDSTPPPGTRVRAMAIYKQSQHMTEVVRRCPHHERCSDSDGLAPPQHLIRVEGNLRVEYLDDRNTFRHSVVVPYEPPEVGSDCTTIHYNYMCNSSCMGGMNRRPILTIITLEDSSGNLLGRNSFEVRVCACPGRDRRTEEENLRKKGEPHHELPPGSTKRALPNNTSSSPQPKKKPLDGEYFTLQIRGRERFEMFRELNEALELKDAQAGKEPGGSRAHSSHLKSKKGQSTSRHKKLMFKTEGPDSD
Oxysterols receptor LXR-beta (Homo sapiens), sequence (P55055 whole entry, looked up, the tested form may be a part): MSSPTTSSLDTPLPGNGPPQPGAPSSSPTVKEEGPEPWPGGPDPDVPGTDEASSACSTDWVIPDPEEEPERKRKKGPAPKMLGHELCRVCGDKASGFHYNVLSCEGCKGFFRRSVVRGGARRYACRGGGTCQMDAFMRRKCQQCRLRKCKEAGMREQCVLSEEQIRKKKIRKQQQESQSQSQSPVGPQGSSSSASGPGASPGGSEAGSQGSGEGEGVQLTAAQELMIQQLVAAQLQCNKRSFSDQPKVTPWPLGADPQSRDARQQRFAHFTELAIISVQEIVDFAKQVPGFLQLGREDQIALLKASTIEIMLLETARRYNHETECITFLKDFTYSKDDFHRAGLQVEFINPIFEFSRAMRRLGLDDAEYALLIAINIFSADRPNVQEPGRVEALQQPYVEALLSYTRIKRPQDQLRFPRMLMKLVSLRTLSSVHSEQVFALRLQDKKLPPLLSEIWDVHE
Nuclear receptor subfamily 4 group A member 2 (Homo sapiens), sequence (P43354 whole entry, looked up): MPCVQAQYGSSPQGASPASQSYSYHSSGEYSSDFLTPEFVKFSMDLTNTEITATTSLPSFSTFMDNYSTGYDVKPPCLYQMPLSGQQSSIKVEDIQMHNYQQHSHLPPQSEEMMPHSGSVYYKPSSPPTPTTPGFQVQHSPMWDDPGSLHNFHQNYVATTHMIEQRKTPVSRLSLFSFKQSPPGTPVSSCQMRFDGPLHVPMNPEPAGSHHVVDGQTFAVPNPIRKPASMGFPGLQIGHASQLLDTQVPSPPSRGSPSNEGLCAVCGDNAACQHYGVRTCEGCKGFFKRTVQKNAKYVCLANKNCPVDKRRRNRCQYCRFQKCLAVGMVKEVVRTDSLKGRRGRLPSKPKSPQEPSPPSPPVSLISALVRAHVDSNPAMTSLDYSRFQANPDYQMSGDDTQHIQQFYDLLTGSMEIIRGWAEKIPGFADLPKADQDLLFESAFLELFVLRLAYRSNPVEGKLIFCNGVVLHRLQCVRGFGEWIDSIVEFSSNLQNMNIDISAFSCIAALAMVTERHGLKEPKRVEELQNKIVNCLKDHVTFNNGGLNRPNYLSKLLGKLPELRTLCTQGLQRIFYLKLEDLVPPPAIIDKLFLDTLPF
Myc proto-oncogene protein (Homo sapiens), sequence (P01106 whole entry, looked up): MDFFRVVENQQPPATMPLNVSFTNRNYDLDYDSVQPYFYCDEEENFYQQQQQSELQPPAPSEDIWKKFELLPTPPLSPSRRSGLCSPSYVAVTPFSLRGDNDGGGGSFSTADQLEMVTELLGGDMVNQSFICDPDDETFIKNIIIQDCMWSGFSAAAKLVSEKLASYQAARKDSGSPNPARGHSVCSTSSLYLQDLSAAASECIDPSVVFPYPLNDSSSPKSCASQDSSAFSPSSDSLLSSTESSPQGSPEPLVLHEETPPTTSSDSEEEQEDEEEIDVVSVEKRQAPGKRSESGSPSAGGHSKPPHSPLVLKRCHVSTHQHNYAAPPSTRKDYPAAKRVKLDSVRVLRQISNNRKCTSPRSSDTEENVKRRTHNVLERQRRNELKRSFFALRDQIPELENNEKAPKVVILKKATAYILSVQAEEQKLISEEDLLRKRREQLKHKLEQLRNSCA
Nuclear respiratory factor 1 (Homo sapiens), sequence (Q16656 whole entry, looked up): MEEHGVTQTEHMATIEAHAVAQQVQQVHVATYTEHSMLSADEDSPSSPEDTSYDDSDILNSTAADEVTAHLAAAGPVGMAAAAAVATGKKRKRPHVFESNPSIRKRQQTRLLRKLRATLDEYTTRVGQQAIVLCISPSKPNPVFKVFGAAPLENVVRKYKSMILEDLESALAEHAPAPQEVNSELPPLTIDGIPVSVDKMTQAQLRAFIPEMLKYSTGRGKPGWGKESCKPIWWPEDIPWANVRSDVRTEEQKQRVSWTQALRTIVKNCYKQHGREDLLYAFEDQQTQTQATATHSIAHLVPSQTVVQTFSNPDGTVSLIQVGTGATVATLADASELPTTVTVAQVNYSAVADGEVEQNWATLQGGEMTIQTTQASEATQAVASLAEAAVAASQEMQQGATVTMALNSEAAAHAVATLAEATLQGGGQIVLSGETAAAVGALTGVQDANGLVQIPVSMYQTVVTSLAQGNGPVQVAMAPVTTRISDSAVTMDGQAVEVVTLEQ

The AC50 is the concentration at which the activity in the assay is half-maximal. `CCOC(=O)CN[C@@H](C(=O)N1CC[C@H]1C(=O)NCc1ccc(/C(N)=N/O)cc1)C1CCCCC1`: the compound was called inactive in assay [1], in assay [2], in assay [3], in [4], in assay [6] and in [7]. For the same compound, the compound was called inactive in assay [8], in assay [9], in assay [10], in assay [11], in assay [12] and in assay [13]. For the same compound, the result in [14], in [15], in assay [16], in [17], in [18] and in assay [19] was inactive. In addition, the AC50 in [5] is 3.99 µM (active).
With `CCCCCCc1ccc(N)cc1`, the compound was called inactive in assay [1], in assay [2], in [3], in assay [4], in [6] and in assay [7]. Further, the outcome in assay [8], in assay [9], in assay [10], in [12], in assay [18] and in assay [19] was inactive. Besides, the AC50 in assay [11] is 2.51 µM (active); in assay [13], 6.32 µM (active).
With `CCC(=O)C=Cc1ccc(OC)cc1`, the call in assay [1], in [2], in assay [3], in assay [5], in assay [7] and in assay [8] was inactive. Also, the compound was classed as inactive in [9], in assay [12], in [13] and in [19]. Also, the concentration at half-maximal activity (AC50) in assay [6] is 137 µM (active); in assay [10], 100 µM (active); in assay [11], 27.1 µM (active).
Consider `CCOCCOCC`, for which the outcome in assay [1], in assay [2], in assay [3], in [4], in assay [5] and in [6] was inactive. Moreover, the result in [7], in assay [8], in assay [9], in [10], in assay [11] and in assay [13] was inactive.
With `C=CC(=O)OCCN(CC)CC`, the compound was classed as inactive in assay [1], in [2], in [4], in assay [6], in assay [7] and in [9]. Also, the result in assay [10] and in assay [18] was inactive. Besides, the AC50 in assay [8] was 27.4 µM (active); in [11], 144 µM (active); in assay [12], 48.9 µM (active); in [13] it was 169 µM (active).
`CCCCCCCCCCCCCC[n+]1ccccc1`: the half-maximal activity concentration (AC50) in assay [1] is 53.6 µM (active); in assay [2], 100 µM (active); in [4], 47 µM (active); in assay [5] it was 9.84 µM (active); in [11], 0.172 µM (active); in assay [18], 177 µM (active). The compound was called inactive in assay [6], in [7], in [8], in assay [9], in assay [10] and in assay [12]. The compound was called inactive in [13] and in [19].
As to `O=P(O)(O)CCC(F)(F)C(F)(F)C(F)(F)C(F)(F)C(F)(F)C(F)(F)C(F)(F)C(F)(F)F`, the call in [1], in assay [2], in [3], in [4], in assay [6] and in assay [7] was inactive. The compound was called inactive in assay [8], in assay [9], in assay [10], in assay [11], in assay [12] and in assay [13]. Further, the outcome in [14], in assay [15], in assay [16], in assay [18] and in assay [19] was inactive. Also, the half-maximal activity concentration (AC50) in [17] was 41.5 µM (active) and 28.8 µM (active).
As to `COc1ccc(C#N)cc1`, the outcome in [1], in [2], in [3], in assay [4], in assay [6] and in [7] was inactive. Further, the outcome in assay [9], in assay [10], in assay [11], in assay [12], in assay [13] and in assay [18] was inactive.
